Compound activity from PubChem BioAssay.
The list is not random: actives were taken first. Their share in the collection is about 21%.
Pf growth 96h: P. falciparum growth inhibition at 96 hour, primary screen for plastid delayed-death inhibitors; P. falciparum luciferase reporter growth, 96 h; 6.9% of 320,000 active; Potency, µM (doses to about 28.7 µM), for the others: top-dose activity change, negative = inhibition, usual class: inhibitors; active = well fitted inhibition curve with a large enough effect; inconclusive = small, poorly fitted or top-dose-only effect, or another doubt; inactive = no such curve, though single readings can be large or run the other way; note: potency is the fitted concentration of half-maximal effect; % is set by controls: 0 for no effect and ±100 for the full control effect
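Erythrocytes infected with luciferase-expressing P. falciparum were dispensed at 2% hematocrit and 0.05% parasitemia (final), then incubated with compounds 96 hours at 37 C in 5% CO2. Luminescence after detection reagent addition reported growth.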
Cycloheximide cs: counter-screen hit for Shiga toxin inhibitors, cycloheximide. cell reporter, cycloheximide protein synthesis inhibition counterscreen. max response, %. 12% of 300,000 active. AID 2314; in the data active = max response mostly above about 13%, no sharp cut-off; inactive = mostly below about 14%; note: read at 38.3 µM for the half of the compounds with a filed dose; 0% is about no effect
SARS PLpro yeast: inhibitors of SARS-CoV papain-like protease in yeast. S. cerevisiae expressing SARS-CoV PLpro, growth rescue. Potency, µM (titrated, usually from 32.9 µM), for the others: at the top dose activity, positive = growth rescue, usual class: activators. 0.19% of 330,000 active. AID 485353; note: potency is the fitted concentration of half-maximal effect; 0% is about no effect; nearly all actives have a fitted effect of over 55% in size
Shiga toxin inh: blocks Shiga toxin action in Vero cells; inhibition, % at 38.7 µM; AID 2315; Vero cells, Shiga toxin protein synthesis inhibition reporter; 9.2% of 290,000 active; in the data active = inhibition mostly above about 28%, no sharp cut-off; inactive = mostly below about 43%; note: 0% is about no effect
Pf growth 48h: inhibits P. falciparum growth in the first generation, 48 h. Potency, µM (doses to about 28.7 µM), for the others: at the highest dose activity change, negative = inhibition, usual class: inhibitors. AID 504832. P. falciparum luciferase growth in erythrocytes, 48 h. 5.9% of 310,000 active; active = well fitted inhibition curve with a large enough effect; inconclusive = small, poorly fitted or top-dose-only effect, or another doubt; inactive = no such curve, though single readings can be large or run the other way; note: potency is the fitted concentration of half-maximal effect; % is set by controls: 0 for no effect and ±100 for the full control effect
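Luciferase-expressing parasites in RBCs, 2% Hct / 0.1% parasitemia final; RPMI 1640 + 0.5% Albumax; 37 C, 5% CO2, one generation; luminescence read-out, lower signal = inhibition.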
NS1 function inh: influenza NS1 inhibition | Potency, µM (top dose mostly 46.1 µM), for inactives: at the top dose activity, positive = more growth | 0.4% of 270,000 active | AID 2326; note: potency is the fitted concentration of half-maximal effect; actives are rising curves; nearly all actives have a fitted effect of over 50% in size
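Compounds were scored for reversing the slow growth caused by influenza A NS1 in S. cerevisiae, measured by optical density at 600 nm. Assay medium contained 2% galactose at pH 6.0; NS1-free yeast of the same strain were the positive control.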
Starred values were filed as active, the others as inactive; i = inactive; ? = inconclusive; · = no result shown; [ ] = another dose, or the depositor's remark. Unless noted, calls come from the whole dose curve.

SMILES	Pf growth 96h	Cycloheximide cs	SARS PLpro yeast	Shiga toxin inh	Pf growth 48h	NS1 function inh
CCn1nnnc1SCC(=O)c1ccc2c(c1)OCCO2	48%	52*	3%	113*	118%	-2%
CSCCC(NS(=O)(=O)c1ccc(C)cc1C)C(=O)Nc1cccnc1 (configuration not stated)	·	·	-7%	·	·	·
CCn1c(=O)n(CC)c2cc(N3CCCC3)c(NC(=O)c3cc(Br)ccc3OC)cc21	?	14	1%	17	9.3µM*	-12%
CCCCC(=O)N(Cc1nc2sc(C)c(C)c2c(=O)[nH]1)C1CCCC1	44%	0	-2%	4	0%	-9%
O=C(CCC1CCCN(C(=O)c2ccoc2)C1)NCc1ccccc1F (configuration not stated)	3%	14	0%	16	13%	0%
CCCc1ccc(OCc2ccc(C(=O)N3CCSCC3)o2)cc1	31%	86*	-3%	156*	44%	-7%
CCN(CC)S(=O)(=O)c1ccc(N2CCCC2)c(NC(=O)Cc2ccc(OC)cc2)c1	?	11	0%	0	?	·
CCOc1ccc(S(=O)(=O)NC(C)C)cc1C(N)=O	?	-2	0%	2	23%	4%
CCN(CC)CCN(C(=O)c1ccc2ncsc2c1)c1nc2cc3c(cc2s1)OCO3	344%	75*	-3%	125*	220%	5%
CC(C)C[C@H](NC(=O)c1nc[nH]c1C(=O)N1CCN(C(=O)OC(C)(C)C)CC1)C(=O)OC(C)(C)C	?	1	0%	-1	?	2%
CCCC(CCC)C(=O)Nc1ccc2c(c1)N(C(=O)CN1CCN(C)CC1)c1ccccc1CC2	-6%	-1	0%	28	5.2µM*	-2%
COCCNC(=O)c1ccc(S(=O)(=O)N2CCCc3ccccc32)cc1	3%	29*	1%	74*	5%	2%
CCN(CC)S(=O)(=O)c1ccc(-c2nnc(SCC(=O)N3CCOCC3)o2)cc1	8.3µM*	1	-1%	-6	?	0%
C#CCOC(=O)Nc1cc(C)n(-c2ccccc2)n1	-18%	1	1%	-8	0%	-3%
CCOC(=O)c1cccc(NC(=O)CSc2nnc(-c3ccoc3C)n2CC)c1	13µM*	16	3%	-20	-9%	-11%
O=C(NC(=S)NC1CCS(=O)(=O)C1)c1ccccc1Br (configuration not stated)	5.9µM*	10	2%	-15	-4%	13%
C[C@H](NC(=O)[C@@H](Cc1c[nH]c2ccccc12)NC(=O)[C@@H](N)Cc1cnc[nH]1)C(=O)N[C@@H](Cc1c[nH]c2ccccc12)C(=O)N[C@H](Cc1ccccc1)C(=O)N[C@@H](CCCCN)C(N)=O	·	-3	·	-3	·	·
Cn1c(CNc2ccccc2)nc2ccccc21	0%	37*	-2%	67*	143%	-81%
CCCCC(=O)Nc1ccccc1CC	32%	-2	-1%	-11	14%	0%
COc1cccc(-n2c(=O)c3c(C)c(C(=O)N(C)C)sc3n(CC(=O)NCC3CCCO3)c2=O)c1 (configuration not stated)	?	1	-5%	2	7%	·
C#CCOCCOCCOCCNc1nc(N2CCN(C(=O)[C@H]([C@@H](C)CC)n3cc(CCCCN)nn3)CC2)nc(N2CCN(C(=O)[C@H](CCCCN)n3cc(CCCC)nn3)CC2)n1	-27%	·	4%	·	?	·
CC1=C(C(=O)Nc2ccccc2)C(c2cccs2)n2nnnc2N1 (configuration not stated)	27%	-2	4%	-5	?	1%
Nc1ccn([C@H]2O[C@@H](COP(=O)(O)O)[C@@H](O)[C@H]2O)c(=O)n1	·	·	·	·	·	-2%
Cc1ccc(C)c(C(C)NC(=S)NCc2ccc(F)cc2)c1 (configuration not stated)	33%	7	13%	9	3.3µM*	-8%
CC1=NN2C(=N)/C(=C\c3cc(C)n(-c4cccc(C)c4)c3C)C(=O)N=C2S1	?	-1	0%	-9	?	13%
SMILES	Pf growth 96h	Cycloheximide cs	SARS PLpro yeast	Shiga toxin inh	Pf growth 48h	NS1 function inh
CCN(CC)S(=O)(=O)c1ccc(-c2csc(C)n2)s1	34%	7	0%	13	43%	-7%
Cc1ccc(O)c(C(=O)c2cnc3c(c2)c(=O)n(C)c(=O)n3C)c1	10µM*	-3	-1%	-6	?	15%
O=C(Nc1ccc2oc(-c3cccnc3)nc2c1)c1ccco1	-9%	36*	-9%	47	-26%	-75%
O=C(O)/C(=C\c1ccc(-c2ccccc2[N+](=O)[O-])o1)c1ccccc1	0%	11	0%	28*	1%	-14%
Cc1ccc(SCCC(=O)NCCSCc2ccccc2C)cc1	?	6	-25%	-5	40%	-133%
COc1ccc(N/C=C/C(=O)c2ccccc2)cc1	426%	9	-1%	·	303%	-22%
CNC1=C([N+](=O)[O-])CC([N+](=O)[O-])=C(N2CCNCC2)N1C	2%	9	5%	9	-2%	·
CNC(=O)c1[nH]cnc1C(=O)N[C@@H](Cc1ccccc1)C(=O)OCc1ccccc1	69%	5	-1%	14	8%	0%
O=S(=O)(c1ccc2c(c1)oc1ccccc12)N1CCOCC1	20%	1	0%	-7	13µM*	-6%
Oc1c(C(c2ccccn2)N2CCC(Cc3ccccc3)CC2)cc(Cl)c2cccnc12 (configuration not stated)	0%	13	-18%	48	2.9µM*	·
CCCC(=O)Nc1cccc(NC(=O)c2ccc(C)c([N+](=O)[O-])c2)c1	19%	-1	5%	21	31%	-6%
O=C(N/N=C/C1CC=CCC1)c1ccccc1O (configuration not stated)	1%	29*	-4%	39*	-12%	-3%
CN(C)/C=C1\Oc2ccc3ccccc3c2C1=O	274%	34*	0%	116*	i	·
O=C(Oc1ccccc1Cl)C1CCN(C(=O)c2ccc(F)cc2)CC1	3%	·	0%	·	26%	·
O=C(NCSc1ccnc(SCNC(=O)c2ccc(F)cc2)n1)c1ccc(F)cc1	23%	-1	1%	10	10%	19%
Cc1cccc(C)c1OCC(=O)N[C@@H](Cc1ccccc1)[C@@H](O)C[C@H](Cc1ccccc1)NC(=O)[C@H](C(C)C)N1CCCNC1=O	6.7µM*	·	·	·	3.4µM*	·
CCCC(C)NC(=O)Cc1ccc(S(=O)(=O)N2CCOCC2)s1 (configuration not stated)	-23%	·	0%	·	-27%	·
O=C(O)c1ccc(/C=C/c2nc3ccccc3c(=O)[nH]2)cc1	36%	4	1%	-2	·	-2%
CC1CC(=O)N(CC(=O)NCc2ccc(F)cc2)c2ccccc2S1(=O)=O (configuration not stated)	18%	-3	1%	-1	5%	9%
CCc1cccc2c(C(=S)N3CCCC3)c[nH]c12	-4%	15*	0%	20	36%	3%
CC1(C)[C@@H]2CC[C@@](C)(C2)[C@H]1OC(=O)c1ccccc1C(=O)O	·	·	·	·	·	0%
CC(=O)c1cccc(Nc2nc(-c3cccnc3)cs2)c1	?	51*	-14%	58*	38%	-23%
CCOc1ccc(C(O)c2nccn2C)cc1 (configuration not stated)	·	42*	-3%	108*	54%	8%
